Pol eta inh: DNA polymerase eta (human) inhibition | Potency, µM (titrated, usually from 114 µM), for the others: at the top dose activity change, negative = inhibition, actives largely listed as inhibitors | AID 588591 | recombinant Pol eta, fluorescent DNA replication assay | 1.2% of 390,000 active | Q9Y253; note: potency is the fitted concentration of half-maximal effect; % is set by controls: 0 for no effect and ±100 for the full control effect
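Pol eta at 10 nM preincubated with compounds 15 min at room temperature; reaction started with fluorescent substrate (50 nM final) and read kinetically at 0 and 10 min.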
POLB inh: inhibitors of human DNA polymerase beta | P06746 | Pol beta primer extension/strand displacement, fluorescence kinetic | Potency, µM (titrated, usually from 114 µM), for the others: at the top dose activity change, negative = inhibition, usual class: inhibitors | 1.3% of 340,000 active | AID 485314; note: potency is the fitted concentration of half-maximal effect; % is set by controls: 0 for no effect and ±100 for the full control effect
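Curves were derived by four-parameter Hill fits of normalized qHTS data. The kinetic fluorescent primer-extension read was taken at 0 and 10 min after 50 nM substrate, following a 15 min room-temperature preincubation of 10 nM enzyme with compounds.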
WRN inhibitor: blocks human WRN helicase; WRN helicase unwinding, fluorescent forked duplex, kinetic; Potency, µM (highest dose often 114 µM), for inactives: at the top dose activity change, negative = inhibition, actives largely listed as inhibitors; 0.46% of 360,000 active; AID 651768; note: potency is the fitted concentration of half-maximal effect; % is set by controls: 0 for no effect and ±100 for the full control effect; nearly all actives have a fitted effect of over 55% in size
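WRN at 20 nM final was preincubated with compound for 15 min at room temperature; reaction started with 100 nM forked duplex oligonucleotide carrying fluorophore and quencher plus 2 mM ATP (final). Unwinding followed kinetically by red fluorescence (ex 525/em 598 nm).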
PI5P4Ka inh: inhibitors of human PI5P4K alpha | P48426 | PI5P4Kalpha enzyme, ADP-Glo luminescence, 60 min; stronger effect = lower value | max response, % | 1.2% of 330,000 active; active = max response of -50% or lower; inconclusive = between -30% and -50%; inactive = -30% or higher; note: value at the top dose of about 77 µM; % is set by controls: 0 for no effect and ±100 for the full control effect
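Compounds were pin-transferred onto PI5P4Kalpha and substrate in HEPES pH 7.4 buffer with EGTA, CHAPS and 5% DMSO. ATP (5 microM final) started the reaction, which ran 60 minutes at room temperature before ADP-Glo detection.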
Pol iota inh: blocks human DNA polymerase iota activity; Q9UNA4; Pol iota fluorescent replication assay, 10 min; Potency, µM (doses to about 115 µM), without a hit: top-dose activity, negative = inhibition, usual class: inhibitors; 1% of 390,000 active; AID 588590; note: potency is the fitted concentration of half-maximal effect
Target sequence (Q9UNA4 whole entry, looked up): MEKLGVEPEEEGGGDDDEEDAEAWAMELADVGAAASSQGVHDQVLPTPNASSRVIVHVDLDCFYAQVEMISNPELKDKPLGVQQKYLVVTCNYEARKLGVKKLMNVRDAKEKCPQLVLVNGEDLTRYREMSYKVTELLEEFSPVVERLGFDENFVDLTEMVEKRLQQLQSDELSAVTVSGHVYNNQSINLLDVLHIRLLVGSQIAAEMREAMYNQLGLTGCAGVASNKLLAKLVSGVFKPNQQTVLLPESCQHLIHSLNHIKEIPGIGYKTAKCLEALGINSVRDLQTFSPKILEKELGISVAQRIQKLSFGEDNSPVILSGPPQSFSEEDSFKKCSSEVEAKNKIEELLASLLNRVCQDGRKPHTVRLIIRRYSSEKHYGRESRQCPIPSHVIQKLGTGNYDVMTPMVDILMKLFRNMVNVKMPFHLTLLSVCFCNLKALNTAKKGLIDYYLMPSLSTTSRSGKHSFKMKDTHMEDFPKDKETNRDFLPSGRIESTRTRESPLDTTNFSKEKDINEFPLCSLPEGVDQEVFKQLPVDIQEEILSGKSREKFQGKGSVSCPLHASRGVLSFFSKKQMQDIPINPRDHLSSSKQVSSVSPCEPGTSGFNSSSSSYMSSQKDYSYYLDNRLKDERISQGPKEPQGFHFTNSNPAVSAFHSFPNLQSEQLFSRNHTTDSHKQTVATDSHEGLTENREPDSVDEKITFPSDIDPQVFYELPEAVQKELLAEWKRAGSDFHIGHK
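Pol iota at 10 nM preincubated 15 min with compounds at room temperature; reaction started with fluorescent substrate, 50 nM final. Fluorescence read kinetically at 0 and 10 min; buffer-only wells as negative control.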
Pol kappa inh: inhibitors of human DNA polymerase kappa | purified Pol kappa, fluorescent DNA synthesis assay, 10 min | 0.53% of 400,000 active | Potency, µM (series often up to 107 µM), for the others: at the highest dose activity, negative = inhibition, most hits filed as inhibitors; note: potency is the fitted concentration of half-maximal effect; % is set by controls: 0 for no effect and ±100 for the full control effect
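Activity was followed as the change in fluorescence between reads at 0 and 10 min after starting the reaction with 50 nM substrate. Beforehand, 10 nM polymerase had been preincubated with compound for 15 min at room temperature.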
Starred values were filed as active, the others as inactive; ? = inconclusive; / = no result shown; [ ] = another dose, or the depositor's remark. An excerpt weighted towards active compounds, which were near 2.8% of everything screened. Unless noted, calls come from the whole dose curve; as a rule, active = well fitted curve in the direction sought with a large enough effect; inconclusive = small, poorly fitted or top-dose-only effect, or another doubt; inactive = no such curve, though single readings can be large; an effect the other way counts as inactive or inconclusive.

SMILES	Pol eta inh	POLB inh	WRN inhibitor	PI5P4Ka inh	Pol iota inh	Pol kappa inh
COC(=O)c1sc(-c2ccc(C(C)(C)C)cc2)cc1NC(=O)CSCC(=O)O	89µM*	-7%	-4%[11.6 µM]	8	79µM*	9%
NS(=O)(=O)c1ccc(-c2ccc(/C=C3\C(=O)Nc4cc(Cl)ccc43)o2)cc1	?	?	-18%	?	?	-19%
CC[C@H](C)NC(=O)c1ccc(Cn2c(=S)[nH]c3c([nH]c4ccc(OC)cc43)c2=O)cc1	18µM*	?	-2%[11.6 µM]	?	?	1%
CCN(CC)S(=O)(=O)c1cc(NC(=O)CN2C(=O)NC(C)(c3ccccc3)C2=O)ccc1C (stereo unspecified)	-15%	-1%	-4%	0	-27%	-2%
CCCOc1ccc(/C=N/NC(=O)c2ccc(Cn3cc([N+](=O)[O-])cn3)o2)cc1	-6%	32µM*	-16%[57.1 µM]	-11	?	-16%
COc1ccc(N=C2S/C(=C\c3ccco3)C(=O)N2CC(C)C)cc1	-10%	79µM*	9%	-12	-3%	-2%
Nc1ccn([C@@H]2O[C@H](C(=O)N(CCC3=CCCCC3)CC3CC3)[C@@H](O)[C@H]2O)c(=O)n1	/	/	1%	-5	/	/
Cc1cc(C)cc(NC(=O)C2C3C=CC4(O3)C2C(=O)N(CCCN2CCCCC2)C4C(=O)NC2CCCCC2)c1 (stereo unspecified)	-5%	11%	0%	3	23%	-2%
O=c1[nH]c(/C=C\c2cccc(Cl)c2)nc(O)c1[N+](=O)[O-]	?	1%	-15%	?	?	-5%
CCCC1Cc2nc(Cl)c(C#N)cc2CO1 (stereo unspecified)	?	45µM*	-13%	?	?	-30%
Cc1cccc(N(CC(=O)Nc2ccc(Br)cc2)S(C)(=O)=O)c1C	-1%	13%	/	/	-11%	-2%[60.1 µM]
CC(=O)[C@]1(O)Cc2c(O)c3c(c(O)c2[C@@H](O[C@H]2C[C@H](N)[C@H](O)[C@H](C)O2)C1)C(=O)c1ccccc1C3=O	14µM*	14µM*	32µM*	8	7.9µM*	27µM*
Fc1ccc(/C=C2\CCCC3=C2Nc2ncnn2C3c2ccc(F)cc2)cc1 (stereo unspecified)	-14%	30%	50µM*	-8	-13%	-16%
CC(C)C[C@H]1CN([C@@H](CC(C)C)CN2CCC[C@H]2CN2C(=O)C(=O)NC[C@@H]2Cc2ccc(O)cc2)C(=O)C(=O)N1CC1CCCCCC1	/	/	4%	4	/	/
COc1ccc(OC)c(CCNC(=O)C(C)n2c(C)c3cnn(-c4ccccc4)c(=O)c3c2C)c1 (stereo unspecified)	-1%	25%	/	/	-2%	-1%
Cc1cccc(NC(c2cccc(Cl)c2)c2ccc3cccnc3c2O)n1 (stereo unspecified)	-14%	0%	/	/	33%	-4%
CCOC(=O)COc1nc(-c2ccc(C)cc2)cc(-c2ccco2)c1C#N	-16%	0%	-6%	-1	0%	-3%
COC(=O)c1ccc(NC(=O)C(=O)c2cccn2C)cc1	-3%	1%	-4%	-53*	-4%	4%
COc1ccc(Cn2c3nc4ccccc4nc3c3c(=O)n(Cc4ccco4)cnc32)cc1	/	35µM*	/	/	/	/
Cc1ccc(CN2CCN(/N=C\C=C\c3ccccc3)CC2)cc1	-5%	0%	-33%	6	58%	-4%
O=C(NC1CC1)c1ccc2nc(-c3ccco3)c(-c3ccco3)nc2c1	/	/	/	/	10µM*	22µM*
Cc1ccccc1C(=O)OCc1cc(=O)n2nc(-c3cccs3)sc2n1	1%	32µM*	/	/	?	-12%
CCCCCc1c2c(cc(O)c1C(=O)O)OC(=O)c1cc(C(=O)CCCC)c(OC)cc1O2	79µM*	/	?	-24	?	-7%
Cc1sc2nc3ccc(NCc4ccco4)nn3c(=O)c2c1C	?	?	?	-16	?	-36%
CCCCn1c(C)cc2c(c1=O)C1O[C@](c3ccsc3)(Cc3ccccc31)O2	/	2.2µM*	/	/	/	/
SMILES	Pol eta inh	POLB inh	WRN inhibitor	PI5P4Ka inh	Pol iota inh	Pol kappa inh
C=CCc1cccc2cc(C(=O)Nc3ccc(F)cc3)c(=O)oc12	-1%	-30%	7%	-5	2%	-25%
COc1cc(OC)c2c(-c3ccccc3)cc(=O)oc2c1C(CC(=O)N1CCCC1)c1ccc(N(C)C)cc1 (stereo unspecified)	/	/	/	/	-7%	-10%
COc1ccccc1-n1cnnc1SCC(=O)c1c[nH]c2ccccc12	-10%	-2%	5%	-56*	47%	3%[60.1 µM]
O=C(Cn1c(=O)oc2cc(S(=O)(=O)NCc3ccccc3)ccc21)NCc1ccc(Cl)cc1	5%	-3%	/	/	-6%	-13%[60.1 µM]
O=[N+]([O-])c1ccc2nc(-c3ccccc3)n(OCc3ccc(Cl)cc3)c2c1	16µM*	28µM*	-15%[57.1 µM]	-26	-5%	?
CN(C)S(=O)(=O)c1cccc(NC(=O)COC(=O)/C=C/c2ccc(Br)o2)c1	?	?	-4%[11.6 µM]	?	45µM*	?
Cc1nc(SCC(=O)c2ccccc2)c(C#N)c(-c2ccco2)c1C(=O)NCc1ccco1	20µM*	4%	?	?	?	?
CC(C)CCCC(C)CCCC(C)CCCCC(C)CCCC(C)CCCC(C)C (stereo unspecified)	/	/	/	/	/	2%[60.1 µM]
O=C(COC(=O)c1ccc(NS(=O)(=O)c2cccs2)cc1)NCc1ccco1	4µM*	?	45µM*	-72*	8.9µM*	32µM*
COc1cccc(NC(=O)c2oc3ccccc3c2NC(=O)c2ccc(F)c(F)c2)c1	-2%	16%	/	/	-8%	-7%
CC1=NN(c2ccccc2)C(=O)/C1=C/C=C/c1ccccc1	16µM*	36%	-16%[11.6 µM]	7	9%	-3%
CCN(C)C1CN(Cc2cn(CCCC(=O)OC)nn2)S(=O)(=O)C1 (stereo unspecified)	/	/	-8%	2	/	/
CC1C(c2ccccc2)OCCN1C(=S)NC(=O)c1ccccc1 (stereo unspecified)	-5%	/	-1%	-25	/	/
O=C(COC(=O)c1ccc([N+](=O)[O-])s1)c1ccc[nH]1	20µM*	/	-6%[11.6 µM]	?	89µM*	-29%
CCOC(=O)C1=C(C)N(C)C(=O)C1CC(=O)O (stereo unspecified)	79µM*	-8%	-1%[57.1 µM]	/	-21%	-43%
CCN1CCOC(=O)C1CC(=O)Nc1cc(C)ccc1OC (stereo unspecified)	-2%	0%	/	/	12%	-15%
Nn1c(SCC(=O)NC2CCCCC2)nnc1C1CC1	1%	0.32µM*	-5%	0	1%	-18%
CSCCC(NS(=O)(=O)c1ccccc1)C(=O)OCc1cc(=O)oc2cc(O)ccc12 (stereo unspecified)	-3%	/	-12%	-2	-8%	-15%
CCn1cc(C(=O)O)c(=O)c2cc(F)c(N3CCN(S(=O)(=O)c4ccc(NC(C)=O)cc4)CC3)cc21	?	20µM*	?	-1	-19%	-37%
O=C(OCc1cc(=O)n2nc(-c3cccs3)sc2n1)c1cccc(Cl)c1	-14%	40µM*	/	/	?	-13%
Cc1ccc(N=C2NC(=O)/C(=C\c3ccco3)S2)cc1	14µM*	?	?	-57*	32µM*	?
Cc1nn(-c2ccccc2)c2c1N(CCCC(=O)NCc1ccc(OC(C)C)cc1)C(=O)CS2	-5%	11%	/	/	10%	-19%

Screening results as filed in PubChem.
